This passage reports AC50 and outcome results from PubChem BioAssay (EPA / NIEHS).

Read-out in test [1]: Matrix Metallopeptidase 1 (MMP1), MMP1 (gene 4312)
Put plainly: BSK_BE3C_MMP1: BioMAP Diversity Plus: BE3C Assay for Matrix Metallopeptidase 1 (MMP1) Biomarker Activity (AID 2283024). The conditions noted are these: primary human bronchial epithelial cells; actives raise or lower the signal. The method in brief: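 Dose cells, wait 24 h, run MMP1 ELISA; cells are human bronchial epithelial primaries. Both increases and decreases relative to DMSO counted.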

A short description of test [2]: BSK_3C_Vis: BioMAP Diversity Plus: 3C Assay for Morphology Visualization (AID 2283025).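 For AC50: light microscopy image of cell morphology used as background control; cells imaged 24 h after dosing.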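 Note: fitted both ways so gain or loss versus DMSO counts.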 The conditions noted are these: primary human endothelial cells (HUVEC). The method in brief: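 Endothelial cells from human umbilical vein were treated with test chemicals for 24 h and inspected by light microscopy for changes in cell conformation.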
Read-out in test [3]: Pselectin, SELP (gene 6403)
Description: BSK_4H_Pselectin: BioMAP Diversity Plus: 4H Assay for Pselectin Biomarker Activity (AID 2283026). The conditions noted are these: primary human endothelial cells (HUVEC); actives raise or lower the signal. The method in brief: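 Human vascular endothelium from umbilical vein; P-selectin measured by ELISA at 24 h post-dose, with cytotoxicity checked by sulforhodamine B total-protein staining in parallel cultures (0.1% SRB after 10% TCA fixation, read at 560 nm).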

Test [4] is described as follows: BSK_4H_SRB: Viability Assessment in the BioMAP Diversity Plus: 4H Assay (AID 2283027).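 For AC50: curves fitted both ways versus DMSO so AC50 may be loss or gain.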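 Note: cells exposed to compound for 24 h before staining.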 As to conditions: primary human endothelial cells (HUVEC). The method in brief:
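Absorbance at 560 nm of SRB-stained total protein served as the viability read-out in confluent primary human umbilical vein endothelium 24 h after chemical treatment. Curves were fitted bidirectionally against DMSO as negative control.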

Test [5] is described as follows: BSK_BE3C_SRB: Viability Assessment in the BioMAP Diversity Plus: BE3C Assay (AID 2283028).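 For AC50: fitted both ways so AC50 may mark signal gain or loss versus DMSO.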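 Note: measured 24 h after chemical dosing.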 The conditions noted are these: primary human bronchial epithelial cells. The method in brief:
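Cells (human bronchial epithelial, primary) are treated with chemicals, and after 24 h the parallel cultures are fixed in 10% TCA. These are then stained with 0.1% SRB and read at 560 nm. Gain or loss of signal is fitted relative to DMSO.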

Read-out in test [6]: Thrombomodulin, THBD (gene 7056)
Description: BSK_3C_Thrombomodulin: BioMAP Diversity Plus: 3C Assay for Thrombomodulin Biomarker Activity (AID 2283029). As to conditions: primary human endothelial cells (HUVEC); actives raise or lower the signal. The method in brief: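 Thrombomodulin ELISA, human primary HUVEC, 24 h post-dose; data fitted in both directions relative to DMSO.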

Read-out in test [7]: Vascular endothelial growth factor receptor 2 (Homo sapiens) (UniProt P35968)
Put plainly: BSK_4H_VEGFRII: BioMAP Diversity Plus: 4H Assay for Vascular endothelial growth factor receptor 2 (VEGFR2) Biomarker Activity (AID 2283031).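 For AC50: cell-surface VEGFR2 protein level quantified by ELISA.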 The conditions noted are these: primary human endothelial cells (HUVEC); actives raise or lower the signal. The method in brief: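 ELISA read-out of VEGFRII in primary human umbilical vein endothelium, taken 24 h after chemical treatment. Responses are expressed relative to DMSO, with bidirectional fitting.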

Read-out in test [8]: Human Leukocyte Antigen - DR isotype (HLADR), HLA-DRA (gene 3122)
Description: BSK_BE3C_HLADR: BioMAP Diversity Plus: BE3C Assay for Human Leukocyte Antigen - DR isotype (HLADR) Biomarker Activity (AID 2283032). The conditions noted are these: primary human bronchial epithelial cells; actives raise or lower the signal. The method in brief: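 Signal came from an ELISA for HLA-DR in human bronchial epithelial primary cells harvested 24 h after treatment; gain- and loss-of-signal fitting used DMSO controls as reference.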

Read-out in test [9]: Vascular cell adhesion molecule 1 (VCAM1), VCAM1 (gene 7412)
Description: BSK_4H_VCAM1: BioMAP Diversity Plus: 4H Assay for Vascular cell adhesion molecule 1 (VCAM1) Biomarker Activity (AID 2283033).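 For outcome: cell-surface VCAM-1 protein measured by ELISA.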 The conditions noted are these: primary human endothelial cells (HUVEC); actives raise or lower the signal. The method in brief: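 Endpoint derived from bidirectional fitting against DMSO controls of VCAM-1 ELISA signal in umbilical vein endothelial cells sampled at 24 h following treatment.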

Read-out in test [10]: Interferon-gamma inducible Protein 10 (IP10), CXCL10 (gene 3627)
Description: BSK_BE3C_IP10: BioMAP Diversity Plus: BE3C Assay for Interferon-gamma inducible Protein 10 (IP10) Biomarker Activity (AID 2283034). As to conditions: primary human bronchial epithelial cells; actives raise or lower the signal. The procedure, abridged: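 Using primary human bronchial epithelial cultures, the assay captures IP-10 by ELISA one day (24 h) after exposure. Parallel SRB staining of total protein flags overt cytotoxicity. Fits run bidirectionally relative to DMSO.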

Read-out in test [11]: Monokine induced gamma interferon (MIG), CXCL9 (gene 4283)
Put plainly: BSK_BE3C_MIG: BioMAP Diversity Plus: BE3C Assay for Monokine induced gamma interferon (MIG) Biomarker Activity (AID 2283035).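 For outcome: MIG protein measured by ELISA in BE3C cultures after 24 h of dosing.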 The conditions noted are these: primary human bronchial epithelial cells; actives raise or lower the signal. The procedure, abridged: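 MIG level was determined by ELISA after 24 h chemical treatment of primary human bronchial epithelial cells. Values were fitted bidirectionally with DMSO as the negative control and activity baseline.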

Read-out in test [12]: Transforming growth factor beta 1 (TGFb1), TGFB1 (gene 7040)
Description: BSK_BE3C_TGFb1: BioMAP Diversity Plus: BE3C Assay for Transforming growth factor beta 1 (TGFb1) Biomarker Activity (AID 2283036;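 for outcome: TGF-b1 protein level measured by ELISA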). As to conditions: primary human bronchial epithelial cells; actives raise or lower the signal. The procedure, abridged:
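In this human primary bronchial epithelial system, an ELISA quantified TGF-b1 one day after dosing. Endpoint changes in either direction were fitted relative to DMSO.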

Read-out in test [13]: Plasminogen activator inhibitor-1 (PAI1), SERPINE1 (gene 5054)
Description: BSK_BE3C_PAI1: BioMAP Diversity Plus: BE3C Assay for Plasminogen activator inhibitor-1 (PAI1) Biomarker Activity (AID 2283037). The conditions noted are these: primary human bronchial epithelial cells; actives raise or lower the signal. The method in brief:
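PAI-1 biomarker levels in treated human bronchial epithelial cells are determined by ELISA at 24 h. Both increases and decreases relative to DMSO are fitted.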

Read-out in test [14]: urokinase plasminogen activator (uPA), PLAU (gene 5328)
Put plainly: BSK_BE3C_uPA: BioMAP Diversity Plus: BE3C Assay for urokinase plasminogen activator (uPA) Biomarker Activity (AID 2283038).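 For outcome: uPA protein level quantified by ELISA in cell cultures; uPA read one day after compound addition.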 The conditions noted are these: primary human bronchial epithelial cells; actives raise or lower the signal. The method in brief:
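Bronchial epithelial cells (human, primary); chemical 24 h; uPA by ELISA; bidirectional fit vs DMSO. SRB (0.1%, after 10% TCA fixation, 560 nm) in parallel cultures for cytotoxicity.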

Read-out in test [15]: Urokinase-type plasminogen activator receptor (uPAR), PLAUR (gene 5329)
Put plainly: BSK_BE3C_uPAR: BioMAP Diversity Plus: BE3C Assay for Urokinase-type plasminogen activator receptor (uPAR) Biomarker Activity (AID 2283039).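 For outcome: uPAR protein level measured by ELISA on the cells; cells exposed to compound for one day before measurement.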 As to conditions: primary human bronchial epithelial cells; actives raise or lower the signal. The method in brief:
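A uPAR ELISA serves as the readout, taken 24 h after treating primary human bronchial epithelial cells. Responses in either direction are fitted against DMSO, which defines baseline activity.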

Read-out in test [16]: Interleukin-6 (IL6), IL6 (gene 3569)
Description: BSK_CASM3C_IL6: BioMAP Diversity Plus: CASM3C Assay for Interleukin-6 (IL6) Biomarker Activity for (AID 2283040). As to conditions: primary human coronary artery smooth muscle cells; actives raise or lower the signal.

Read-out in test [17]: Interleukin-8 (IL8), CXCL8 (gene 3576)
Description: BSK_CASM3C_IL8: BioMAP Diversity Plus: CASM3C Assay for Interleukin-8 (IL8) Biomarker Activity (AID 2283042).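 Note: IL-8 protein level quantified by ELISA.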 As to conditions: primary human coronary artery smooth muscle cells; actives raise or lower the signal.

Read-out in test [18]: Human Leukocyte Antigen - DR isotype (HLADR), HLA-DRA (gene 3122)
Description: BSK_CASM3C_HLADR: BioMAP Diversity Plus: CASM3C Assay for Human Leukocyte Antigen - DR isotype (HLADR) Biomarker Activity (AID 2283043).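 Note: cell-surface HLA-DR protein level quantified by ELISA.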 As to conditions: primary human coronary artery smooth muscle cells; actives raise or lower the signal.

The structures appear in SMILES notation. Activity calls are given as the source filed them. Rule for the calls: active = hit-call score of the fitted dose curve at least 0.9, where 1 is the maximum; inactive = score below 0.9.

Turning to `O=C(Nc1ccc2[nH]ccc2c1)c1cc2cc(F)ccc2n1Cc1cccc(F)c1`, the AC50 (in general, the concentration at which the activity in the assay is half-maximal) in [1] is 9.72 µM (active); in [2], 12.8 µM (active); in test [3], 7.85 µM (active); in test [4], 10 µM (active); in test [5], 6.76 µM (active); in [7], 8.6 µM (active). Also, the AC50 in test [8] was 5.82 µM (active); in test [9] it was 8.66 µM (active); in test [10] it was 8.41 µM (active); in test [11] it was 8.22 µM (active); in [13], 5.51 µM (active); in [15], 6.74 µM (active). The AC50 in test [16] was 33.5 µM (active); in test [17] it was 23.6 µM (active); in test [18] it was 17.8 µM (active). For the same molecule, the outcome in test [6], in [12] and in test [14] was inactive.
Consider `CCOC(=O)/C=C(C)/C=C/C[C@@H](C)CCCC(C)C`, for which the outcome in [1], in [2], in test [5], in test [13] and in test [17] was inactive. In addition, the AC50 was 25.2 µM (active) in test [3]; 34.3 µM (active) in test [4]; 5.42 µM (active) in [6]; 33 µM (active) in test [7]; 20 µM (active) in test [8]; 30.6 µM (active) in [9]. The AC50 is 20 µM (active) in [10]; 30 µM (active) in [11]; 20 µM (active) in test [12]; 20 µM (active) in [14]; 20 µM (active) in [15]; 30.7 µM (active) in test [16]. Further, the AC50 in test [18] was 18.5 µM (active).
As for `ClC1(Cl)C2(Cl)C3(Cl)C4(Cl)C(Cl)(Cl)C5(Cl)C3(Cl)C1(Cl)C5(Cl)C24Cl` (centres undefined), the outcome in [1], in [2], in test [3], in test [4], in test [5] and in test [6] was inactive. The outcome in test [7], in [8], in test [9], in test [10], in [11] and in [12] was inactive. The outcome in test [13], in [14], in test [15], in test [16], in test [17] and in test [18] was inactive.
